In PubChem BioAssay:
Where “and” joins values, the source holds several entries; their conditions need not be identical. Equal entries are not always repeated. Non-standard residues stand in square brackets, D forms with d. Residues, ends and D or L forms follow the SMILES beside them. pGlu = O=C1CC[C@@H](C(=O)O)N1; Thz = O=C(O)[C@@H]1CSCN1

Tested on: not listed separately
Test: signal quenchers or enhancers, Cy5 substrate/SSB – biochemical, NIH Clinical Collection, E. coli SSB, artefact control for HCV NS3 helicase inhibitor project (AID 743268)
Conditions: Cy5-oligo bound E. coli SSB, fluorescence interference

Fluorescence ratio, inactive:
NCC(O)c1ccc(O)c(O)c1 (stereo not drawn) 1.02
CN1CC(=O)N2[C@H](c3ccc4c(c3)OCO4)c3[nH]c4ccccc4c3C[C@@H]2C1=O 1
Cc1cnc(C(=O)NCCc2ccc(S(=O)(=O)NC(=O)NC3CCCCC3)cc2)cn1 1.05
C/C(=C\C(=O)OCCCCCCCCC(=O)O)C[C@@H]1OC[C@H](C[C@@H]2O[C@H]2[C@@H](C)[C@H](C)O)[C@@H](O)[C@H]1O 1.04
C[C@H]1O[C@H](O[C@H]2[C@H](O)[C@@H](O)[C@@H](O[C@H]3[C@H](O)[C@@H](O)C(O)O[C@@H]3CO)O[C@@H]2CO)[C@H](O)[C@@H](O)[C@@H]1N[C@H]1C=C(CO)[C@@H](O)[C@H](O)[C@H]1O (stereo partly drawn) 1.08
CCCCN1CCCC1CNC(=O)c1cc(C#N)c2ccccc2c1OC (stereo not drawn) 0.93
COc1ccc2[nH]c(S(=O)Cc3ncc(C)c(OC)c3C)nc2c1 (stereo not drawn) 1.05
CCN(CC)CC#CCOC(=O)C(O)(c1ccccc1)C1CCCCC1 (stereo not drawn) 1.01
COc1nc(C)nc(Cl)c1NC1=NCCN1 1.09
CC(Cc1ccc(O)c(O)c1)(NN)C(=O)O (stereo not drawn) 1.04
Cc1cc2c(s1)Nc1ccccc1N=C2N1CCN(C)CC1 1.04

Tested on: Hepatitis C virus NS3 helicase
Test: blockers of NS3h binding to DNA – biochemical, fluorescence polarization, NIH Clinical Collection, primary screen (AID 743270)
Conditions: NS3 helicase binding to Cy5-dT15 DNA, stronger effect = higher value, concentration not given here

inhibition, inactive:
O=C1CN2Cc3c(ccc(Cl)c3Cl)N=C2N1 -12.3%
COC(=O)C[C@](O)(CCCC(C)(C)O)C(=O)O[C@@H]1C(OC)=C[C@]23CCCN2CCc2cc4c(cc2[C@H]13)OCO4 -0.22%
CNCC[C@H](Oc1cccc2ccccc12)c1cccs1 1.19% and -5.46%
O=c1[nH]c(=O)n(C2CCCO2)cc1F (stereo not drawn) 6.73%
CSc1nc2cc(Oc3cccc(Cl)c3Cl)c(Cl)cc2[nH]1 5.94%
CN(C)CCc1c[nH]c2ccc(Cn3cncn3)cc12 0.4%
COc1ccc(C[C@H](C)NC[C@@H](O)c2ccc(O)c(NC=O)c2)cc1 -9.9%
CC(C)C[C@H](NC(=O)[C@@H](O)[C@H](N)Cc1ccccc1)C(=O)O 0.66%
C[C@@H](c1ncncc1F)[C@](O)(Cn1cncn1)c1ccc(F)cc1F 3.56%
CN(C)CCCC1(c2ccc(F)cc2)OCc2cc(C#N)ccc21 (stereo not drawn) -5.94% and -0.45%
CCOC(=O)c1ccc(OC(=O)CCCCCN=C(N)N)cc1 0.4%
Cc1c(C(=O)NN2CCCCC2)nn(-c2ccc(Cl)cc2Cl)c1-c1ccc(I)cc1 0.66%
CC(C)NCC(O)c1ccc(NS(C)(=O)=O)cc1 (stereo not drawn) 1.19%
CC(=O)NC[C@H]1CN(c2ccc(N3CCOCC3)c(F)c2)C(=O)O1 6.73%
CC(CCCCC(=O)Nc1ccc(C(F)(F)F)cc1)NCCc1cnc[nH]1 (stereo not drawn) -8.95%
O=C(c1ccc(OCCN2CCCCC2)cc1)c1c(-c2ccc(O)cc2)sc2cc(O)ccc12 -7.73%
O=C1CC[C@@H](C(=O)N2CSC[C@H]2C(=O)O)N1 ([pGlu]-[Thz]-OH) 5.94%
CN/C(=C\[N+](=O)[O-])NCCSCc1csc(CN(C)C)n1 1.19%
CNCC[C@@H](Oc1ccccc1C)c1ccccc1 -0.4%
Cc1cccc(CCN2CCC(C(=O)c3ccc(NS(C)(=O)=O)cc3)CC2)n1 -6.33%
CN(C)CCOc1ccc(/C(=C(/CCCl)c2ccccc2)c2ccccc2)cc1 -1.97%
CC(C)(S)C(N)C(=O)O (stereo not drawn) -10.4%
CC[C@H]1OC(=O)[C@H](C)[C@@H](O[C@H]2C[C@@](C)(OC)[C@@H](O)[C@H](C)O2)[C@H](C)[C@@H](O[C@@H]2O[C@H](C)C[C@H](N(C)C)[C@H]2O)[C@](C)(O)C[C@@H](C)CN(C)[C@H](C)[C@@H](O)[C@]1(C)O 1.36%
NCC(O)c1ccc(O)c(O)c1 (stereo not drawn) -2.27%
CN1CC(=O)N2[C@H](c3ccc4c(c3)OCO4)c3[nH]c4ccccc4c3C[C@@H]2C1=O -0.4%
Cc1cnc(C(=O)NCCc2ccc(S(=O)(=O)NC(=O)NC3CCCCC3)cc2)cn1 -5%
C/C(=C\C(=O)OCCCCCCCCC(=O)O)C[C@@H]1OC[C@H](C[C@@H]2O[C@H]2[C@@H](C)[C@H](C)O)[C@@H](O)[C@H]1O -4.09%
